An excerpt weighted towards active compounds, which were near 21% of everything screened.
NS1 inh = inhibitors of influenza NS1 protein function; Potency, µM (highest dose often 46.1 µM); hit rate 0.4% among 270,000; calls by dose curve; further: actives are rising curves; nearly all actives have a fitted effect of over 50% in size
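Compounds were scored for reversing the slow growth caused by influenza A NS1 in S. cerevisiae, measured by optical density at 600 nm. Assay medium contained 2% galactose at pH 6.0; NS1-free yeast of the same strain were the positive control.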
Shiga toxin inh = inhibitors of Shiga toxin in Vero cells. hit rate 9.2% among 290,000. Vero cells, Shiga toxin protein synthesis inhibition reporter. inhibition, % at 38.7 µM; in the data active means inhibition mostly above about 28%, no sharp cut-off; inactive means mostly below about 43%
Pf growth 48h = inhibits P. falciparum growth in the first generation, 48 h; Potency, µM (doses to about 28.7 µM), actives largely listed as inhibitors; P. falciparum luciferase growth in erythrocytes, 48 h; hit rate 5.9% among 310,000
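A one-generation exposure of luciferase-tagged malaria parasites in RPMI 1640/Albumax erythrocyte culture, 37 C and 5% CO2. Inhibition is inferred from decreased luminescence after adding detection reagent.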
Pf growth 96h = inhibits malaria parasite growth, 96 h | Potency, µM (highest dose often 28.7 µM), hits mostly inhibitors | hit rate 6.9% among 320,000 | P. falciparum luciferase reporter growth, 96 h
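Compounds incubated with erythrocytes infected by luciferase-expressing P. falciparum (2% hematocrit, 0.05% parasitemia final) for 96 hours, 37 C in 5% CO2. Growth inhibition scored as decreased luciferase luminescence.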
SARS PLP yeast = inhibitors of SARS-CoV papain-like protease in yeast; S. cerevisiae expressing SARS-CoV PLpro, growth rescue; hit rate 0.19% among 330,000; Potency, µM (highest dose often 32.9 µM), actives largely listed as activators; AID 485353; calls by dose curve; further: nearly all actives have a fitted effect of over 55% in size
Cycloheximide cs = affects cycloheximide protein synthesis inhibition readout, counter-screen; max response, %; cell reporter, cycloheximide protein synthesis inhibition counterscreen; AID 2314; hit rate 12% among 300,000; in the data active means max response mostly above about 13%, no sharp cut-off; inactive means mostly below about 14%; further: read at 38.3 µM for the half of the compounds with a filed dose
Numbers stand for hits; [ ] = another dose, or the depositor's remark. Unless noted, the call rests on the fitted dose curve; in most records, active means well fitted inhibition curve with a large enough effect; inconclusive means small, poorly fitted or top-dose-only effect, or another doubt; inactive means no such curve, though single readings can be large or run the other way.

How did NC(=S)N/N=C/c1cc([N+](=O)[O-])ccc1OCCOc1ccccc1 do in these assays?
NS1 inh: inactive; Shiga toxin inh: inactive; Pf growth 96h: inactive; SARS PLP yeast: inactive; Cycloheximide cs: inactive

What do the screens show for `COC(=O)c1ccc(NC(=O)CN(c2ccc(OC)cc2)S(C)(=O)=O)cc1`?
NS1 inh: inactive; Shiga toxin inh: 63.0; Pf growth 48h: inactive; Pf growth 96h: inactive; SARS PLP yeast: inactive; Cycloheximide cs: 53.3

What do the screens show for `CCCCN(C(=O)c1ccc(C#N)cc1)c1c(N)n(CCC)c(=O)[nH]c1=O`?
NS1 inh: inactive; Shiga toxin inh: inactive; Pf growth 48h: inactive; Pf growth 96h: inactive; SARS PLP yeast: inactive; Cycloheximide cs: inactive

How did O=[N+]([O-])c1cc(/C=N/N2CCN(Cc3ccccc3)CC2)ccc1Cl do in these assays?
NS1 inh: inactive; Shiga toxin inh: inactive; Pf growth 48h: inactive; Pf growth 96h: inconclusive; SARS PLP yeast: inactive; Cycloheximide cs: inactive

Results for S=C(NCCc1ccccc1)Nc1cnc2ccccc2c1 ?
Shiga toxin inh: 61; Pf growth 48h: inactive; Pf growth 96h: inactive; SARS PLP yeast: inactive; Cycloheximide cs: 31

How did OCC1(CCc2ccccc2)CCN(Cc2ccc(OC(F)F)cc2)CC1 do in these assays?
NS1 inh: inactive; Shiga toxin inh: inactive; Pf growth 48h: inactive; Pf growth 96h: 13.1µM; SARS PLP yeast: inactive; Cycloheximide cs: inactive

What do the screens show for `O=C(Nc1cccc(Br)c1)c1cc(S(=O)(=O)N2CCOCC2)cs1`?
NS1 inh: inactive; Shiga toxin inh: inactive; Pf growth 48h: inconclusive; Pf growth 96h: inactive; SARS PLP yeast: inactive; Cycloheximide cs: inactive

Results for COC(=O)C1=C(c2ccc(-c3ccccc3)c(F)c2)C[C@@H]2CC[C@H]1N2C(=O)NCCOc1ccccc1Cl ?
Pf growth 48h: 10.4µM; Pf growth 96h: inconclusive; SARS PLP yeast: inactive

How did O=C(COC(=O)C1(c2ccccc2F)CCCC1)N1CCNC1=O do in these assays?
Pf growth 48h: inconclusive; Pf growth 96h: inactive; SARS PLP yeast: inactive

What do the screens show for `O=C(Cc1c(Cl)cccc1Cl)N/N=C/c1cccnc1`?
NS1 inh: inactive; Shiga toxin inh: inactive; Pf growth 48h: inactive; Pf growth 96h: inactive; SARS PLP yeast: inactive; Cycloheximide cs: inactive

Results for Cc1ccccc1C(=O)NCc1nnc(SCC(=O)N2CCN(c3ccccc3)CC2)n1C ?
NS1 inh: inactive; Shiga toxin inh: inactive; Pf growth 48h: inactive; SARS PLP yeast: inactive; Cycloheximide cs: inactive

What do the screens show for `COC(=O)c1sc(SC)nc1N`?
NS1 inh: inactive; Shiga toxin inh: inactive; Pf growth 48h: inactive; Pf growth 96h: inactive; SARS PLP yeast: inactive; Cycloheximide cs: inactive

Results for COc1cc(NC(=O)c2ccccc2OCc2ccccc2)cc(OC)c1OC ?
NS1 inh: inactive; Shiga toxin inh: inactive; Pf growth 48h: 9.28µM; Pf growth 96h: inactive; SARS PLP yeast: inactive; Cycloheximide cs: inactive

What do the screens show for `COC(=O)c1scc(C)c1N1C(=O)c2ccccc2C1=O`?
NS1 inh: inactive; Shiga toxin inh: inactive; Pf growth 48h: inactive; Pf growth 96h: inactive; SARS PLP yeast: inactive; Cycloheximide cs: inactive

Results for Cc1ccc(CNC(=O)C2CCC(=O)N(CCc3ccc(Cl)cc3)C2)cc1 (configuration not stated) ?
NS1 inh: inactive; Shiga toxin inh: 85.3; Pf growth 48h: inactive; Pf growth 96h: 9.28µM; SARS PLP yeast: inactive; Cycloheximide cs: 46.5

How did O=C(NCC1CCCO1)c1nn2cccnc2c1Cl (configuration not stated) do in these assays?
NS1 inh: inactive; Shiga toxin inh: 28.5; Pf growth 48h: inactive; Pf growth 96h: inactive; SARS PLP yeast: inactive; Cycloheximide cs: 24.0

What do the screens show for `COCCNc1oc(-c2ccc(C)cc2)nc1C#N`?
NS1 inh: inactive; Shiga toxin inh: inactive; Pf growth 48h: inactive; Pf growth 96h: inconclusive; SARS PLP yeast: inactive; Cycloheximide cs: 23

What do the screens show for `CCN1CCN(C2=C(NS(=O)(=O)c3ccc(Br)cc3)C(=O)c3ccccc3C2=O)CC1`?
NS1 inh: inactive; Shiga toxin inh: inactive; Pf growth 48h: 2.6µM; Pf growth 96h: inconclusive; SARS PLP yeast: inactive; Cycloheximide cs: inactive

How did Cc1ccc(N2C(=O)C(NC(=O)c3ccccc3)(C(F)(F)F)C3=C2CC(C)(C)CC3=O)cc1 (configuration not stated) do in these assays?
NS1 inh: inactive; Shiga toxin inh: inactive; Pf growth 48h: inconclusive; Pf growth 96h: inactive; SARS PLP yeast: inactive; Cycloheximide cs: inactive

Results for COC(=O)Nc1sc2c(c1C(N)=O)CCC(C)C2 (configuration not stated) ?
NS1 inh: inactive; Shiga toxin inh: inactive; Pf growth 48h: inactive; Pf growth 96h: inactive; SARS PLP yeast: inactive; Cycloheximide cs: inactive

Results for CCC1CN(C(=O)Nc2cccc(C)c2)c2cc(C)ccc2O1 (configuration not stated) ?
NS1 inh: inactive; Shiga toxin inh: inactive; Pf growth 48h: inconclusive; Pf growth 96h: inconclusive; SARS PLP yeast: inactive; Cycloheximide cs: inactive

How did CC(C)(C)NC(=O)Cn1nnc(-c2ccc(OCc3c(F)cccc3Cl)cc2)n1 do in these assays?
NS1 inh: inactive; Shiga toxin inh: inactive; Pf growth 48h: inconclusive; Pf growth 96h: inconclusive; SARS PLP yeast: inactive; Cycloheximide cs: 12.7

What do the screens show for `O=C(NN1CCOCC1)c1ccccc1Br`?
NS1 inh: inactive; Shiga toxin inh: inactive; Pf growth 48h: inactive; Pf growth 96h: inconclusive; SARS PLP yeast: inactive; Cycloheximide cs: inactive

Results for Cc1ccc(OCC(=O)N/N=C\c2ccc(C)o2)c([N+](=O)[O-])c1 ?
Shiga toxin inh: inactive; Pf growth 48h: inactive; Pf growth 96h: 5.9µM; SARS PLP yeast: inactive; Cycloheximide cs: inactive

What do the screens show for `Nc1cnc(Nc2ccc(Br)cc2)nc1N`?
NS1 inh: inactive; Shiga toxin inh: 58; Pf growth 48h: inactive; Pf growth 96h: inconclusive; SARS PLP yeast: inactive; Cycloheximide cs: 28

What do the screens show for `COC(=O)c1cc(C)nc(Sc2ccccc2N)n1`?
NS1 inh: inactive; Shiga toxin inh: 45.2; Pf growth 48h: inconclusive; Pf growth 96h: inconclusive; SARS PLP yeast: inactive; Cycloheximide cs: 18.3

What do the screens show for `COc1ccc(NC(=S)NC(NC(=O)c2cccc3ccccc23)C(Cl)(Cl)Cl)c([N+](=O)[O-])c1` (configuration not stated)?
NS1 inh: inactive; Shiga toxin inh: inactive; Pf growth 96h: 1.5µM; SARS PLP yeast: inactive; Cycloheximide cs: inactive

Results for O=C1c2ccccc2NC(c2ccccc2O)N1c1ccc(F)cc1 (configuration not stated) ?
NS1 inh: inactive; Shiga toxin inh: 55.7; Pf growth 96h: inactive; SARS PLP yeast: inactive; Cycloheximide cs: 66.6

What do the screens show for `Cc1ccc(NC2CCCN(C(=O)c3cn4cc(Cl)ccc4n3)C2)cc1C` (configuration not stated)?
NS1 inh: inactive; Shiga toxin inh: inactive; Pf growth 48h: inactive; Pf growth 96h: inactive; SARS PLP yeast: inactive; Cycloheximide cs: inactive

What do the screens show for `CCOc1cc(CNCCCN2CCOCC2)cc(Br)c1OCC(=O)Nc1cccc(C(F)(F)F)c1`?
NS1 inh: inactive; Shiga toxin inh: inactive; Pf growth 48h: 1.17µM; Pf growth 96h: 0.657µM; SARS PLP yeast: inactive; Cycloheximide cs: inactive

How did Cc1cc(C)c2c(n1)sc1c(O)cc(=O)[nH]c12 do in these assays?
NS1 inh: inconclusive; Shiga toxin inh: inactive; Pf growth 48h: inactive; Pf growth 96h: 7.38µM; SARS PLP yeast: inactive; Cycloheximide cs: inactive

What do the screens show for `COCc1ccc(C(=O)N2CCCC(C(=O)c3ccc(Cl)cc3C)C2)o1` (configuration not stated)?
NS1 inh: inactive; Shiga toxin inh: inactive; Pf growth 48h: inactive; Pf growth 96h: inconclusive; SARS PLP yeast: inactive; Cycloheximide cs: inactive

What do the screens show for `O=C(NCCN1CCN(C(=O)c2cccc(Br)c2)CC1)C(=O)Nc1ccc(Br)cc1`?
NS1 inh: inactive; Shiga toxin inh: inactive; Pf growth 48h: inactive; Pf growth 96h: inactive; SARS PLP yeast: inactive; Cycloheximide cs: inactive

Results for O=C(NN=C1CCCCCC1)c1cccnc1 ?
Shiga toxin inh: 83.7; Pf growth 48h: inactive; Pf growth 96h: inactive; SARS PLP yeast: inactive; Cycloheximide cs: 30.8

Screens from PubChem.
